According to PubChem BioAssay AID1637 (Sanford-Burnham Center for Chemical Genomics, 2009):
The campaign covered roughly 3,700 compounds. Fewer than 10 were called active. A selection follows. A number with no mark means an inactive call. How the calls were made is not given here.

Assay: NMR binding screen, influenza A RNA promoter, Kd (AID 1637)
Details: NMR binding to influenza A RNA promoter

Compound | Kd
Cc1ccc(SCc2cc(=O)n3[nH]cnc3n2)cc1 | > 4 mM
COc1ccc(-c2c(OC)c3c(OC)c4c(cc3oc2=O)OC(C)(C)C=C4)cc1 | > 4 mM
c1ccc(CCN2CCN(CCc3ccccn3)CC2)nc1 | > 4 mM
Cc1nc2[nH]onc2c2nccc(=O)c12 | > 4 mM
CC(=O)Nc1ccc(S(=O)(=O)N(C)C)cc1 | > 4 mM
O=C1NC(=S)S/C1=C/c1ccncc1 | > 4 mM
Cc1ccc(S(=O)(=O)CC(=O)N(C)C)cc1 | > 4 mM
CN(C)c1nc(N2CCOCC2)c2cnn(C)c2n1 | > 4 mM
CC(C)C(C)/C=C/C(C)[C@H]1CCC2C3=CCC4CC(=O)CC[C@]4(C)C3CC[C@@]21C (stereo not given in full) | > 4 mM
CSc1ccc(C(=S)N2CCN(C)CC2)cc1 | > 4 mM
NC1=NC(=O)/C(=C/c2ccccc2[N+](=O)[O-])S1 | > 4 mM
Nc1oncc1-c1ccccn1 | > 4 mM
Cc1cccc(N2C(=O)CC(=O)NC2=O)c1 | > 4 mM
NCc1csc(-c2ccccc2)n1 | > 4 mM
NC(=O)C1CCN(S(=O)(=O)c2ccccc2)CC1 | > 4 mM
CC(=O)N1CCN(S(=O)(=O)c2ccccc2)CC1 | > 4 mM
COc1ccc(-c2coc3c(OC)c(OC)cc(OC)c3c2=O)cc1 | > 4 mM
COCCn1c(C)cc(O)cc1=O | > 4 mM
C=C1CCC2[C@](C)(CO)[C@H](O)CC[C@@]2(C)[C@@H]1C/C=C1/C(=O)OC[C@H]1O (stereo not given in full) | > 4 mM
OCCCc1nc2ccc(C(F)(F)F)cc2[nH]1 | > 4 mM
CSc1nc(=O)[nH]c2c1CCC2 | > 4 mM
CCN1CCC(=NO)CC1 | > 4 mM

Compound | Kd
O=C(CNC(=O)c1ccc(F)cc1)NC1=NCCS1 | > 4 mM
Cc1ccn(S(=O)(=O)c2ccc(F)cc2)n1 | > 4 mM
COC(=O)c1nc(-c2ccccc2)oc1N(C)C | > 4 mM
COc1ccc(/C=C2\SC(N)=NC2=O)cc1 | > 4 mM
COc1ccc(-c2c(O)c3c(OC)c4c(cc3oc2=O)OC(C)(C)CC4)cc1 | > 4 mM
Cc1ccccc1NC(=O)CC1NCCNC1=O (stereo not given) | > 4 mM
S=c1[nH]nc(-c2cccnc2)n1Cc1ccccc1 | > 4 mM
O=C(O)CCCNC(=O)c1ccccc1C(=O)O | > 4 mM
CCc1cc2c(SCC(=O)O)ncnc2s1 | > 4 mM
COC[C@]12CN(C=O)C3[C@@H]4[C@H](OC)C1[C@]3(C1CC3(O)C(OC)C(O)C4(OC(C)=O)C1C3OC(=O)c1ccccc1)[C@@H](OC)C[C@H]2O (stereo not given in full) | > 4 mM
NCc1c[nH]c2ccccc12 | > 4 mM
Cc1cc(C)n(CCCC(=O)O)n1 | > 4 mM
CC1=C/C(=C\c2c(O)[nH]c(=O)[nH]c2=O)C(C)=N1 | > 4 mM
CN1CCC(N2CCOCC2)CC1 | > 4 mM
COc1nc(N2CCOCC2)nc(N)c1[N+](=O)[O-] | > 4 mM
CCn1nnc(NC(=O)c2ccccc2Br)n1 | > 4 mM
Cn1c(O)c(/C=C2\C=CC=N2)c(=O)[nH]c1=O | > 4 mM
O=C(NC1=NCCS1)c1cccc(F)c1 | > 4 mM
CC1(C)Cc2nc(N3CCOCC3)c(C#N)cc2CO1 | > 4 mM
Nc1cc(=O)[nH]c(SCC(=O)Nc2nccs2)n1 | > 4 mM
O=C1CNc2cc(C(=O)O)ccc2N1 | > 4 mM
O=C(Nc1cccc2cccnc12)c1cccnc1 | > 4 mM

Compound | Kd
O=C1CSC(=O)N1CN1CCCC1 | > 4 mM
Cc1c(O)c(O)cc2c1CC=C1[C@@]2(C)CC[C@@]2(C)C3C[C@](C)(C(=O)O)CC[C@]3(C)CC[C@]12C (stereo not given in full) | > 4 mM
COCCOc1nc2ccccc2nc1C | > 4 mM
Cn1nnc2cc(C(=O)Nc3cccnc3)ccc21 | > 4 mM
Nc1cc(=O)[nH]c(=S)n1-c1ccc(F)cc1 | > 4 mM
Cn1c(=O)n(C)c2cc(C(N)=O)ccc21 | > 4 mM
COc1ccc(S(=O)(=O)N2CCOCC2)cc1C(C)C | > 4 mM
CC(=O)c1c(O)c(C)c(O)c2c1OC1=CC(=O)C(C(C)=O)C(=O)C12C (stereo not given) | > 4 mM
Cc1cc(OC(=O)c2ccco2)c([N+](=O)[O-])c(=O)[nH]1 | > 4 mM
Cc1ccc(/C=C2/C(=O)N=C(N)N2C)s1 | > 4 mM
O=C(NCc1cccc(Cl)c1)c1cnccn1 | > 4 mM
Cc1ccc(SCc2nc(-c3ccncc3)no2)cc1 | > 4 mM
CCOC(=O)C1CCNCC1 | > 4 mM
Cc1cc(C(=O)NCc2cccnc2)no1 | > 4 mM
COc1cc(C)c(S(=O)(=O)N2CCN(C)CC2)cc1C | > 4 mM
Cc1ccc(CN2C3=NC(=O)CN3c3ccccc32)cc1 | > 4 mM
Cc1cc(=O)oc2cc3c(cc12)OCCO3 | > 4 mM
Cc1cccc(CSc2nncc(=O)[nH]2)c1 | > 4 mM
Nc1cc(=O)[nH]c(=O)n1Cc1ccco1 | > 4 mM
COc1cc2nc(N3CCNCC3)nc(N)c2cc1OC | 0.078 mM (active)
NC(=O)NC1C=CS(=O)(=O)C1 (stereo not given) | > 4 mM
Cc1oc(-c2ccccc2)cc1C(=O)O | > 4 mM

Compound | Kd
CCOC(=O)c1c(C)[nH]c2ccc(O)cc12 | > 4 mM
Cc1csc(SCC(=O)N2CCCC2)n1 | > 4 mM
O=C1c2cccnc2C(=O)N1Cc1ccc2c(c1)OCO2 | > 4 mM
Cc1nc(NC2=NCCC(=O)N2)nc2ccccc12 | > 4 mM
O=c1[nH]cc(NCc2ccco2)c(=O)[nH]1 | > 4 mM
Cc1nc2ccccc2c(=O)[nH]1 | > 4 mM
CC(C)(C)CC(=O)NNC(=O)c1cnccn1 | > 4 mM
Cc1ccc(-c2nn3c(C)nnc3s2)cc1N | > 4 mM
COc1cccc(/C=C/C(=O)O)c1C(C)C | > 4 mM
Cc1cc(CN2C(=O)c3ccccc3C2=O)on1 | > 4 mM
OC12C=CC(CC1)CC2 | > 4 mM
S=C(c1ccc(N2CCOCC2)cc1)N1CCOCC1 | > 4 mM
NC(=O)C1CCN(C(=O)c2ccccc2F)CC1 | > 4 mM
Cc1cc(=O)n2ncn(Cc3ccccc3)c2n1 | > 4 mM
O=P(c1ccccc1)(c1ccccc1)C1CCOCC1 | > 4 mM
O=C(NCc1cccs1)c1ccc2c(c1)OCCO2 | > 4 mM
O=C(O)c1ccc2snnc2c1 | > 4 mM
CNC(=O)CC1Sc2ccccc2NC1=O (stereo not given) | > 4 mM
CC1SC(=NC(=O)c2ccncc2)NC1=O (stereo not given) | > 4 mM
